According to PubChem BioAssay:
“And” between values parts separate entries of the source, which are not always exact repeats. Equal entries are not always repeated. Some of the results follow. The source made the active and inactive calls. Rule as the data show it, unless noted: active = activation above about 8.9%; inactive = the rest.

Columns and labels:
[1] = target: Toll-like receptor 9 (Homo sapiens) (UniProt Q9NR96); assay: TLR9-MyD88 association inhibitors, retest, confirmation, cell-based, CHO, BLA complementation, fluorescence, triplicate (AID 540250;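 active = mean inhibition across three repeats above about 21% taken from the earlier screen, limit read from the data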;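 also: blue over green emission ratio reports constitutive TLR9 MyD88 association via BLA complementation; 0% = DMSO vehicle wells and 100% = clavulanate BLA inhibitor wells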); conditions: CCF4 FRET ratio, at 4.98 µM, hits give high values
[2] = beta-lactamase reporter inhibitors in CHO cells, artefact control for TLR9-MyD88 binding inhibitor project, cell-based, fluorescence (AID 540251;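 active = mean inhibition above a 50% cutoff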;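 also: counterscreen of TLR9-MyD88 hits on CMV-driven BLA in CHO-K1 cells; 0% = DMSO alone and 100% = clavulanate blocking BLA; higher means less blue over green ratio so more BLA blockade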); conditions: CHO-BLA cells, CCF4 FRET ratio, at 4.98 µM, hits give high values
[3] = CHO cell viability loss – luminescence, single concentration, cytotoxicity control for TLR9-MyD88 binding inhibitor project (AID 588336; in the data active = inhibition above about 11%); conditions: TLR9-MyD88 CHO cells cytotoxicity, at 4.98 µM, hits give high values
[4] = target: Receptor-interacting serine/threonine-protein kinase 2 (Homo sapiens) (UniProt O43353); assay: NOD2-RIPK2 binding disruptors, retest, confirmation, fluorescence, CHO cells, BLA complementation, triplicate (AID 624370;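 active = mean inhibition across replicates above a set limit taken from the earlier primary screen, cut at about 21% in these data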;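 also: 0% = DMSO-only wells and the high end = clavulanate BLA-blocked wells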); conditions: CCF4 FRET, at 4.98 µM, hits give high values
[5] = beta-lactamase reporter inhibitors in CHO cells, confirmation, artefact control for NOD2-RIPK2 interaction inhibitor project, cell-based, CHO-K1 CMV-bla, CCF4 FRET, fluorescence (AID 624371;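 active = mean inhibition above the low-control mean inhibition plus three low-control SD, cut at about 11% in these data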;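 also: 0% = DMSO only wells and 100% = clavulanate high control wells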); conditions: CCF4 FRET ratio, counterscreen, at 4.98 µM, hits give high values
[6] = target: (Lyso)-N-acylphosphatidylethanolamine lipase (Mus musculus) (UniProt Q8VD66); assay: ABHD4 inhibitors, retest, confirmation, biochemical, fluorescence polarization, mouse (AID 720658;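 active = mean inhibition across replicates above the hit cutoff set in the primary screen, cut at about 30% in these data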;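 also: 0% = wild-type ABHD4 with DMSO and 100% = catalytically dead S159A mutant with DMSO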); conditions: purified mABHD4, FP-Rh probe fluorescence polarization; at 8.92 µM; hits give high values
[7] = test system: HIV-1 integrase (multimerization); assay: HIV-1 IN multimer formation enhancers, counter-screen for LEDGF/p75 integration inhibitor project, biochemical, TR-FRET (AID 1053131); conditions: TR-FRET HIV-1 integrase multimerization, at 7.7 µM, hits give high values
[8] = TR-FRET optical interference artefacts, confirmation, artefact control for LEDGF/p75-dependent integration inhibitor project, biochemical, HIV-1 IN multimerization (AID 1053135;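 active = inhibition above the mean over all tested compounds plus 3 SD, which no compound reached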;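 also: 0% = integrase with antibodies and DMSO and 100% = antibodies without integrase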); conditions: TR-FRET optical interference counterscreen, at 7.7 µM, hits give high values
[9] = test system: HIV-1 integrase / human LEDGF/p75 complex; assay: inhibitors of HIV-1 IN-LEDGF/p75 DNA integration, confirmation, biochemical, TR-FRET (AID 1053136; in the data active = inhibition above about 14%); conditions: TR-FRET LEDGF/p75-dependent HIV-1 integration, at 3.7 µM, hits give high values
[10] = test system: TLR4-MyD88 interaction (human), BLA complementation; assay: TLR4-MyD88 association inhibitors, retest, confirmation, cell-based, HeLa CL3-4, BLA complementation, FRET ratio (AID 941;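 active = mean inhibition across three repeat runs above about 25% carried over from the earlier screen, limit read from the data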;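 also: plate controls were DMSO only for no effect and clavulanic acid blocking BLA at full dose for full effect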); conditions: CCF4 FRET ratio, at 8.4 µM, hits give high values
[11] = inhibitors of full-length beta-lactamase reporter, confirmation, artefact control for TLR4-MyD88 binding inhibitor project, cell-based, HeLa, full-length BLA, CCF4 FRET ratio (AID 1237;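 active = mean inhibition over three repeats above about 26% taken from the earlier screen, limit read from the data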;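 also: HeLa cells stably expressing beta-lactamase reporter as counterscreen for TLR4-MyD88 inhibitors; 0% = DMSO and 100% = clavulanic acid full inhibition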); conditions: at 8.4 µM, hits give high values
[12] = target: Sphingosine 1-phosphate receptor 4 (Homo sapiens) (UniProt O95977); assay: S1P4 receptor antagonists, human, confirmation, cell-based (AID 1524; in the data active = inhibition above about 30%); conditions: S1P4-expressing cell line, antagonist mode, reporter read-out; at 4.98 µM; hits give high values
[13] = target: Sphingosine 1-phosphate receptor 1 (Homo sapiens) (UniProt P21453); assay: S1P1 receptor antagonists, human, counter-screen for S1P4 antagonist project, cell-based (AID 1564; in the data active = inhibition above about 40%;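 also: receptor stimulated with S1P near its EC80; 0% = agonist stimulated wells and 100% = vehicle only wells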); conditions: cell-based S1P1 antagonist counterscreen, at 4.98 µM, hits give high values
[14] = growth loss of phage-infected E. coli expressing H. pylori AddAB, confirmation, AddAB inhibitor project, absorbance, E. coli V3065, T4 phage, triplicate (AID 488942;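 active = mean inhibition above a set limit taken from the earlier primary screen, cut at about 13% in these data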;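 also: higher means less bacterial growth since AddAB block lets phage replicate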); conditions: OD, at 11.9 µM, hits give high values, T4 phage with gene 2 nonsense mutations
[15] = growth loss of RecBCD+ E. coli with mutant T4 phage, counter-screen for AddAB inhibitor project, absorbance, V66 E. coli (AID 488955;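 active = mean inhibition above the mean of solvent-only control wells plus 3 SD, cut at about 4% in these data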;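 also: optical density read after an 18 h incubation at 37 °C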); conditions: OD growth, at 11.9 µM, hits give high values
[16] = bacterial viability inhibition counter-screen, confirmation, counter-screen for AddAB inhibitor project, absorbance (AID 488956; in the data active = inhibition above about 25%); conditions: absorbance (AddAB counterscreen), at 11.9 µM, hits give high values
[17] = growth loss of phage-infected RecBCD+ E. coli, confirmation, RecBCD inhibitor project, absorbance, E. coli V66, T4 gene 2 phage (AID 651982;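 active = mean inhibition over triplicates exceeding the hit threshold derived in the original primary screen, cut at about 11% in these data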); conditions: E. coli V66 + T4 2- phage, growth OD; at 11.9 µM; hits give high values
[18] = E. coli viability inhibition, counter-screen for RecBCD inhibitor project, absorbance, high throughput (AID 651983; in the data active = inhibition above about 20%;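 also: E. coli strain V66 grown with compound alone and no phage infection; 0% = bacteria with DMSO vehicle only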); conditions: absorbance (OD) growth, at 11.9 µM, hits give high values
[19] = growth loss of phage-infected AddAB-carrying E. coli, confirmation, counter-screen for RecBCD inhibitor project, absorbance, E. coli V3065, T4 phage (AID 651984;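 active = mean inhibition above the solvent-only control wells' mean plus 3 SD, cut at about 22% in these data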;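 also: higher means less bacterial growth from phage killing when AddAB is blocked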); conditions: E. coli expressing H. pylori AddAB + T4 phage, OD growth; at 11.9 µM; hits give high values; gene 2 mutant T4, recBCD-deleted host
[20] = STAT1 signaling activators, confirmation, cell-based, HTS, luciferase reporter (AID 1262;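 active = activation above a set limit carried over from the earlier primary STAT1 screen, cut at about 140% in these data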;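 also: simple ratio to median IFN-gamma plus DMSO wells so 0% means no light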); conditions: NIH 3T3 STAT1-luciferase reporter, IFN-gamma potentiation, luminescence; at 5.7 µM; hits give high values; 100% = IFN-gamma EC80 alone, no compound
[21] = NF-kB reporter activators, TNF-alpha stimulated, counter-screen for STAT1 activator project, cell-based, HEK293T, luciferase luminescence (AID 1306;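 active = activation above the mean of solvent-only control wells plus 3 SD, set per campaign, cut at about 130% in these data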;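 also: TNF-alpha given at a submaximal dose yielding about 80% of full reporter signal; values are well signal over median control so 100% means no change and 0% no light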); conditions: at 5.7 µM, hits give high values, 100% = TNF-alpha with vehicle only
[22] = target: Signal transducer and activator of transcription 3 (Homo sapiens) (UniProt P40763); assay: STAT3 reporter activation by STAT1 hits, confirmation, counter-screen for STAT1 activator project, U3A cells, luciferase, luminescence (AID 1316;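 active = activation above the solvent-only control well mean plus 3 SD, set per plate batch, cut at about 110% in these data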;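 also: 0% = no luminescence and 100% = median IL-6 plus DMSO wells; higher means more STAT3 reporter activation so hits are non-selective activators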); conditions: IL-6, luminescence, at 5.7 µM, hits give high values, 100 = IL-6 alone, no compound effect, cells lack STAT1
[23] = compounds interfering with TAMRA-BSA probe, counter-screen for TCR-CD3 interaction inhibitor project, biochemical, fluorescence, TAMRA-labeled BSA (AID 652035; in the data active = inhibition above about 23%;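 also: 0% = buffer low control and 100% = reference high control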); conditions: TAMRA-labeled BSA probe fluorescence counterscreen; at 9.4 µM; hits give high values
[24] = test system: T-cell receptor (TCR)-CD3 interaction, human; assay: TCR-CD3 interaction inhibitors, retest, confirmation, biochemical, fluorescence, TAMRA-labeled TCR probe (AID 652036; in the data active = inhibition above about 19%); conditions: TAMRA-labeled TCR probe fluorescence binding assay; at 9.4 µM; hits give high values
[25] = STAT3 reporter inhibitors, retest of hits, confirmation, U3A cells, luciferase, luminescence (AID 1265;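 active = inhibition above the hit cutoff computed for the primary STAT3 screen, cut at about 44% in these data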;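 also: 0% = IL-6 plus DMSO and 100% = IL-6 plus nifuroxazide control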); conditions: IL-6 STAT3 luciferase reporter, at 5.7 µM, hits give high values, cell line lacks STAT1
[26] = NF-kB reporter inhibitors in human cells, confirmation, counter-screen for STAT3 inhibitor project, cell-based, HEK293T, luciferase, TNF-alpha stimulus (AID 1308;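 active = inhibition above the mean of solvent-only control wells plus 3 SD, cutoff set per campaign, cut at about 13% in these data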;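 also: 0% = TNF-alpha with DMSO and 100% = TNF-alpha with MG high control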); conditions: TNF-alpha induced, at 5.7 µM, hits give high values
[27] = STAT1 reporter inhibitors, IFN-gamma induced, confirmation, counter-screen for STAT3 inhibitor project, cell-based, NIH 3T3, luciferase luminescence (AID 1317;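 active = inhibition above the mean plus 3 SD of solvent-only control wells, limit set per screening run, cut at about 16% in these data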;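 also: 0% = DMSO with IFN-gamma and 100% = nifuroxazide control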); conditions: NIH 3T3 STAT1-luciferase reporter, at 5.7 µM, hits give high values
[28] = target: Insulin-degrading enzyme (Homo sapiens) (UniProt P14735); assay: human IDE inhibitors in live cells, confirmation, fluorescence polarization, HEK cells, FAbetaB substrate (AID 435028;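 active = mean inhibition across triplicate wells above the cutoff set by the earlier primary insulin-degrading enzyme screen, cut at about 16% in these data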;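 also: 0% = DMSO wells and 100% = 60 µM reference IDE inhibitor Ii1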); conditions: FAbetaB cleavage, at 5.59 µM, hits give high values
[29] = cytotoxicity in HEK cells, cytotoxicity control for IDE inhibitor project, cell-based, luminescence (AID 449730; in the data active = inhibition above about 22%;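 also: 0% = vehicle wells and 100% = reference cytotoxic drug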); conditions: HEK293 cytotoxicity, ATP luminescence; at 5.59 µM; hits give high values
[30] = target: Galanin receptor type 2 (Homo sapiens) (UniProt O43603); assay: GALR2 antagonists, retest of hits, confirmation, cell-based (AID 866; in the data active = inhibition above about 27%;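 also: cells stimulated with galanin at about its EC80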); conditions: GALR2-expressing cells, antagonist mode, at 4 µM, hits give high values
[31] = inhibitors of NFAT-driven beta-lactamase reporter, confirmation, counter-screen for GALR2 antagonist project, CHO NFAT-bla cells, FRET readout (AID 867;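 active = inhibition above the mean inhibition across tested compounds plus 3 SD, cut at about 27% in these data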;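 also: 0% = 500 nM thapsigargin stimulated wells and 100% = unstimulated BSA only wells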); conditions: thapsigargin-stimulated, at 4.2 µM, hits give high values

Chain of Toll-like receptor 9 (Homo sapiens) (Q9NR96 whole entry, looked up): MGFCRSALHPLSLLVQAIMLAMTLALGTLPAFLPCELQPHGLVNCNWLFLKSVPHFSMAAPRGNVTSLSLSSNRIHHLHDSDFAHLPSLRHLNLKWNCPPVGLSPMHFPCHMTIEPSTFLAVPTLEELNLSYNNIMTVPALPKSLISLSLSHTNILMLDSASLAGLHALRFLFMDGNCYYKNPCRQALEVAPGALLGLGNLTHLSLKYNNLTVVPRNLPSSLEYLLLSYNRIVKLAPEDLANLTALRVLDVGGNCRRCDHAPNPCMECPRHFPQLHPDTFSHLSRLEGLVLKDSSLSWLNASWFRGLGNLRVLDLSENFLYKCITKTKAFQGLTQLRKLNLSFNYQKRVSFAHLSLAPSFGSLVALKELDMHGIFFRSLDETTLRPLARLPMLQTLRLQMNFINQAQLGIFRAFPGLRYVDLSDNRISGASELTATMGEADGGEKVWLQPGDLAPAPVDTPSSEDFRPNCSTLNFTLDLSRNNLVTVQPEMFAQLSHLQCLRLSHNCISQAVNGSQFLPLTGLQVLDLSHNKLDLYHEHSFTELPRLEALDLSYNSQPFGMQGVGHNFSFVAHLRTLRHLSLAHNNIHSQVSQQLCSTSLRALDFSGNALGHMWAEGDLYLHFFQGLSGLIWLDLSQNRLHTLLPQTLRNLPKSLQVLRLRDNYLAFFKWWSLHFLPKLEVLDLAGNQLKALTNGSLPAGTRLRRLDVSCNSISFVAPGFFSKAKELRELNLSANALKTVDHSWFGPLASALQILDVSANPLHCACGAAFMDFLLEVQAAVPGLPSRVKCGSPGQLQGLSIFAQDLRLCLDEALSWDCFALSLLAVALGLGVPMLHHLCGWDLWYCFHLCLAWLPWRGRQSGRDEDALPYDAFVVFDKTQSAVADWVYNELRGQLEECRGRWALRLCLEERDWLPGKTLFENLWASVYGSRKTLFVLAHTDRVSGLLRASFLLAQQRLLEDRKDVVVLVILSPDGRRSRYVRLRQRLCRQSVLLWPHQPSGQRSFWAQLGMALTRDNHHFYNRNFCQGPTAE
Chain of Receptor-interacting serine/threonine-protein kinase 2 (Homo sapiens) (O43353 whole entry, looked up): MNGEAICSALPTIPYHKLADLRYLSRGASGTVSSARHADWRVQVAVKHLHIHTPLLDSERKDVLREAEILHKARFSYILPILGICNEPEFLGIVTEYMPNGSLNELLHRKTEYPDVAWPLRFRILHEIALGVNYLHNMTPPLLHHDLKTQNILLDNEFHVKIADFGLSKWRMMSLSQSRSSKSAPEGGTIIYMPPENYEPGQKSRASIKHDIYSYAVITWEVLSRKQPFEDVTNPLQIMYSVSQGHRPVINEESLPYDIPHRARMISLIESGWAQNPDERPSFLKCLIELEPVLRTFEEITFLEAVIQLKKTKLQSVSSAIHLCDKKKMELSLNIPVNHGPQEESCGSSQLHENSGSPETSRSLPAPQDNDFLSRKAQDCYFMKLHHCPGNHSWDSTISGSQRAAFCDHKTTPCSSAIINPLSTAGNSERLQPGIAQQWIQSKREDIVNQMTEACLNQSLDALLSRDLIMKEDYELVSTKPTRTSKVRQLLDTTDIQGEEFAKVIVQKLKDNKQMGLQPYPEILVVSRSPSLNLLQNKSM
Chain of (Lyso)-N-acylphosphatidylethanolamine lipase (Mus musculus) (Q8VD66 whole entry, looked up): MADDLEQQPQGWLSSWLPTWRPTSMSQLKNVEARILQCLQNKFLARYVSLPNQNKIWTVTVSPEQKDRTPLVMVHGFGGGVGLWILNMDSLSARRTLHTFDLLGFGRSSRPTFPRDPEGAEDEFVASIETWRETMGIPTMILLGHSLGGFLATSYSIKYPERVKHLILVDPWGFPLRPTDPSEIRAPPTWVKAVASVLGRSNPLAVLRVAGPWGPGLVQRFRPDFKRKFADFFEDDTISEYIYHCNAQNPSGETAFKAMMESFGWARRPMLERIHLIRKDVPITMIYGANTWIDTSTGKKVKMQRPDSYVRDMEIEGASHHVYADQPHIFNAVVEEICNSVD
Chain of Sphingosine 1-phosphate receptor 1 (Homo sapiens) (P21453 whole entry, looked up): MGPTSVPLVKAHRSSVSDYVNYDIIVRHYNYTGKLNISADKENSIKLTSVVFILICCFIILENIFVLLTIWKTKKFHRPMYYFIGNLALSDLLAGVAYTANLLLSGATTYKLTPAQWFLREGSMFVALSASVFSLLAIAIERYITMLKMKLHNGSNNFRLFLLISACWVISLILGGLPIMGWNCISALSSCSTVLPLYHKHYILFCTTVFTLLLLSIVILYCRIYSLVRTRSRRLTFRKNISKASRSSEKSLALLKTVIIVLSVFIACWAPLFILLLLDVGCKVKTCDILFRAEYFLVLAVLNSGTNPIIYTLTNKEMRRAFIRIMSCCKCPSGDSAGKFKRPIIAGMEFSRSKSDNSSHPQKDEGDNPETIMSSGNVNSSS
Chain of Insulin-degrading enzyme (Homo sapiens) (P14735 whole entry, looked up): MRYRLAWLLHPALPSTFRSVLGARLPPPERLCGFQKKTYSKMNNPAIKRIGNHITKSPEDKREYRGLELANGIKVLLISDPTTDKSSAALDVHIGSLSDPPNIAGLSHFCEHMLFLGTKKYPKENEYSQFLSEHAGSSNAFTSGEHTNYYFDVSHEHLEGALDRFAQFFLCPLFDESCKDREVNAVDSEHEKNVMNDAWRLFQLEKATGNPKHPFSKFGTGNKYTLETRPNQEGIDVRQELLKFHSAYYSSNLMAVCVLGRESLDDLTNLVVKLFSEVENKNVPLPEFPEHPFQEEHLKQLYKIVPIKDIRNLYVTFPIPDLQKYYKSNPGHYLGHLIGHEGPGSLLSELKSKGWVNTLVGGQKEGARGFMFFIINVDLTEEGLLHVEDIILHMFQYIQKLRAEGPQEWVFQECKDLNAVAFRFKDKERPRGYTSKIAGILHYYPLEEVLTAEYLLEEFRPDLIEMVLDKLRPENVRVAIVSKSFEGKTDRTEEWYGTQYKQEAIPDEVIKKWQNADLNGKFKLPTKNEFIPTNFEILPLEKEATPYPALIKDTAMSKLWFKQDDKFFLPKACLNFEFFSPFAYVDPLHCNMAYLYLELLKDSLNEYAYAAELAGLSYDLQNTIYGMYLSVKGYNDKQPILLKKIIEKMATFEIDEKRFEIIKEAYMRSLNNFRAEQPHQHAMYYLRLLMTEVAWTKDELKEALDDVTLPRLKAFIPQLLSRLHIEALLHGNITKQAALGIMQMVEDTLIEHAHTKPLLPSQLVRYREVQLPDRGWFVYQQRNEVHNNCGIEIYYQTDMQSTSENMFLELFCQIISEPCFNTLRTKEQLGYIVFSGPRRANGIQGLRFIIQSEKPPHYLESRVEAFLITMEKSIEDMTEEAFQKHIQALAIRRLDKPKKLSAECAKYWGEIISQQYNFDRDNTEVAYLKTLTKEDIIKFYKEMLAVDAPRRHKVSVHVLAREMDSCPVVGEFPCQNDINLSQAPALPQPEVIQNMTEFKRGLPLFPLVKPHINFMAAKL
Chain of Sphingosine 1-phosphate receptor 4 (Homo sapiens) (O95977 whole entry, looked up): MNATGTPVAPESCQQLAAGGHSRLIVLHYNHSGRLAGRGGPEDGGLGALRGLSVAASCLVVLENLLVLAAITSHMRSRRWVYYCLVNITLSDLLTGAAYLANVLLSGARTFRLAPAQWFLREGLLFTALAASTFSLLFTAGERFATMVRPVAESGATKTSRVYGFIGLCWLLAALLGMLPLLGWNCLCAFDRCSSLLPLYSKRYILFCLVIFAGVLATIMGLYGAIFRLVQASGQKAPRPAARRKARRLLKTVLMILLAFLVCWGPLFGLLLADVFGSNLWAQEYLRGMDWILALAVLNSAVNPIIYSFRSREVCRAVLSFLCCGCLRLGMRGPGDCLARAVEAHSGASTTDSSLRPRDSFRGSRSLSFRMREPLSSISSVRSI
Chain of Galanin receptor type 2 (Homo sapiens) (O43603 whole entry, looked up): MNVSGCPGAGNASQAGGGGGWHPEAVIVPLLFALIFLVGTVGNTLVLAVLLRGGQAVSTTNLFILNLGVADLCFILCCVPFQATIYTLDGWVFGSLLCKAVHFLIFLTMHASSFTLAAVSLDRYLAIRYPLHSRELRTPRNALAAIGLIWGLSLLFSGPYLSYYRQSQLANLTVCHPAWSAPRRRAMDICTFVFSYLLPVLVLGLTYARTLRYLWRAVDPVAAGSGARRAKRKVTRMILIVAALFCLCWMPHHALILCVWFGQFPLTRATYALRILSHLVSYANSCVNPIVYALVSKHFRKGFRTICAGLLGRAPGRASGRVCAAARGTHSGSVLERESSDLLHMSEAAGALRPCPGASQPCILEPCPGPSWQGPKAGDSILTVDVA

CCN(CC)CCCC(C)n1c2nc(=O)[nH]c(=O)c-2nc2cc(Cl)ccc21 (stereo not drawn)
active: inhibition [4] 38.1% | inhibition [5] 40% | inhibition [6] 44.4% | inhibition [9] 59.8%
inactive: inhibition [1] 12.3% | inhibition [2] 14.8% | inhibition [3] -0.12% | activation [7] 2.04% | inhibition [8] -7.01%

O=C1c2cccc3c([N+](=O)[O-])ccc(c23)C(=O)N1CC1CCCO1 (stereo not drawn)
active: inhibition [10] 82.5% | inhibition [11] 108% | inhibition [12] 112% | inhibition [13] 118% | inhibition [1] 45.8% | inhibition [2] 73.2% | inhibition [3] 56.5% | inhibition [4] 83% | inhibition [5] 70.6%

Cc1ccc(S(=O)(=O)/N=C2\C=C(NS(=O)(=O)c3ccc(C)cc3)C(=O)c3ccccc32)cc1
active: inhibition [6] 60.6%
inactive: activation [7] -1.1% | inhibition [8] 5.59% | inhibition [9] 12%

Cn1ccc(=Nc2ccc(NC(=O)c3ccc(N=c4ccn(C)c5ccc([N+](=O)[O-])cc45)cc3)cc2)cc1
active: inhibition [14] 99.9% | inhibition [15] 101% | inhibition [16] 101% | inhibition [17] 101% | inhibition [19] 102% | inhibition [9] 21%
inactive: inhibition [18] -7.32% | activation [7] -0.71% | inhibition [8] 2.56%

O=C(c1ccc(Cl)cc1)c1cnc(Nc2ccccc2)s1
active: inhibition [11] 29.5%
inactive: inhibition [10] 9.98%

CO/N=C(\C(=O)N[C@@H]1C(=O)N2C(C(=O)O)=C(COC(C)=O)CS[C@H]12)c1csc(N)n1 (stereo in doubt)
inactive: activation [7] 0.25% | inhibition [8] -1.28%
active: inhibition [14] 99.2% and 97% | inhibition [15] 99.5% and 97.6% | inhibition [16] 99.6% and 98.1% | inhibition [17] 100% and 96.2% and 102% | inhibition [18] 102% and 97.1% and 103% | inhibition [19] 102% and 96.3% | inhibition [9] 42.8%

COc1ccc(-n2ncc3c(N4CCCc5ccccc54)ncnc32)cc1
active: activation (% of control) [20] 209% | activation (% of control) [21] 139% | activation (% of control) [22] 112%

Cc1ccccc1NCC(=O)N/N=C\c1ccc([N+](=O)[O-])s1
inactive: inhibition [23] 1.19% | inhibition [24] 7.69% | activation [7] -0.2% | inhibition [8] 1.03% | inhibition [9] -2.15%

C=CC1=C(C(=O)O)N2C(=O)[C@@H](NC(=O)/C(=N\OCC(=O)O)c3csc(N)n3)[C@H]2SC1
active: inhibition [14] 103% | inhibition [15] 103% | inhibition [16] 104% | inhibition [17] 102% | inhibition [18] 104% | inhibition [19] 104% | activation [7] 85.5% | inhibition [9] 62.9%
inactive: inhibition [8] -430%

Cc1ccc2cc3cc(C(=O)N4CCCCCC4)oc3nc2c1
inactive: inhibition [25] 7.37% | activation (% of control) [21] 120% | inhibition [26] -42% | inhibition [27] -140%
active: activation (% of control) [20] 224% | activation (% of control) [22] 137%

O=C(NNC(=O)c1ccccc1O)c1ccccc1O
active: inhibition [17] 25.8% | inhibition [18] 26.4% | inhibition [19] 38.9% | inhibition [24] 37.8% | inhibition [9] 62.9%
inactive: inhibition [23] 2.97% | activation [7] 0.99% | inhibition [8] -4.93%

C[n+]1ccc(/C=C/c2c[nH]c3ccccc23)cc1
active: inhibition [10] 26.1% | inhibition [11] 42.1% | inhibition [28] 42.6%
inactive: inhibition [29] 13.1%

Cc1cccc(-c2noc(-c3ccc(F)cc3)n2)c1
active: activation (% of control) [20] 222% | activation (% of control) [22] 119%
inactive: activation (% of control) [21] 133%

COc1ccccc1N1N=C(c2cccs2)CC1c1ccccc1 (stereo not drawn)
active: inhibition [30] 27.9% | inhibition [31] 39.8% | inhibition [10] 36% | inhibition [11] 70% | inhibition [1] 32.9% | inhibition [4] 51.8% | inhibition [5] 65.6%
inactive: inhibition [2] 43.5% | inhibition [3] 2.88%

O=C(Nc1ccc(Cl)cn1)c1cnn2cccnc12
inactive: activation (% of control) [21] 128%
active: activation (% of control) [20] 171% | activation (% of control) [22] 111%

COc1ccccc1-c1cc(C(=O)N2CCCCC2)no1
active: activation (% of control) [20] 204% | activation (% of control) [21] 137% | activation (% of control) [22] 116%

C=CC1=C(C(=O)O)N2C(=O)[C@@H](NC(=O)/C(=N/OCC(=O)O)c3csc(N)n3)[C@H]2SC1
inactive: inhibition [23] 6.41% | inhibition [8] -213%
active: inhibition [14] 102% | inhibition [15] 100% | inhibition [16] 101% | inhibition [17] 100% | inhibition [18] 101% | inhibition [19] 101% | inhibition [24] 20% | activation [7] 42.3% | inhibition [9] 90.4%

Cc1ccc(NC(=O)Nc2ccccc2)c(Br)c1
inactive: activation (% of control) [21] 124% | activation (% of control) [22] 89.8%
active: activation (% of control) [20] 171%

COC(=O)Cc1cc(=O)n(-c2nc3ccccc3s2)[nH]1
inactive: inhibition [10] -4.76% | inhibition [11] 4.99%

O=C1NC(=O)C2C1C(c1ccc([N+](=O)[O-])cc1)=NN2Cc1ccccc1 (stereo not drawn)
inactive: inhibition [2] 25.6% | inhibition [3] 4.55%
active: inhibition [10] 25.8% | inhibition [11] 42.9% | inhibition [1] 25.8% | inhibition [4] 49.4% | inhibition [5] 51.9%
